20 compounds from PubChem BioAssay (NCI) can be followed below.

About 79,000 compounds went through this panel and 15% of them were active in at least one assay; those are over-represented in the sample as a whole. Unmarked numbers belong to inactive results. Activity calls are given as the source filed them. Cut-off read from the data, not from the text of the source: active = growth inhibition above about 70%; inactive = the rest.

The nature of assay [1]: NCI Yeast Anticancer Drug Screen. Data for the rad50 strain (AID 155).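 Note: 0% = growth of vehicle-only cultures of the same strain.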 As to conditions: S. cerevisiae rad50 strain growth inhibition; at 50.0 µM; hits give high values. The essentials: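 Readout: growth inhibition relative to vehicle-treated cultures. Compound exposure was carried out in a genetically defined yeast strain deficient in DNA damage repair.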
Assay [2] in a line: NCI Yeast Anticancer Drug Screen. Data for the mec2-1 strain (AID 157). The following applies: S. cerevisiae mec2-1 strain, at 50.0 µM, hits give high values. The essentials:
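Cells of the genetically defined mec2-1 yeast strain are incubated with test compound. Inhibition of growth is calculated against vehicle-treated controls.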

Assay [3] in a line: NCI Yeast Anticancer Drug Screen. Data for the sgs1 mgt1 strain (AID 161).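 Note: 0% = growth of cultures given vehicle only.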 The following applies: S. cerevisiae sgs1 mgt1 strain, at 50.0 µM, hits give high values. The essentials:
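Mutant yeast exposed to compound; growth scored against vehicle-only wells.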

Assay [4] in a line: NCI Yeast Anticancer Drug Screen. Data for the cln2 rad14 strain (AID 165).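 Note: 0% = growth equal to vehicle treated cultures.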 As to conditions: S. cerevisiae cln2 rad14 strain, at 50.0 µM, hits give high values. The essentials:
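The screen exposed genetically defined yeast (cln2 rad14) to test compounds and scored growth inhibition relative to vehicle-treated controls.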

A short description of assay [5]: NCI Yeast Anticancer Drug Screen. Data for the bub3 strain (AID 167). As to conditions: S. cerevisiae bub3 mutant strain, at 50.0 µM, hits give high values. The essentials: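 Readout: yeast growth inhibition, expressed relative to vehicle-only wells. The test organism is a mutant strain from a panel with lesions in DNA repair or checkpoint genes.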
Assay [6] can be described thus: NCI Yeast Anticancer Drug Screen. Data for the mlh1 rad18 strain (AID 175). As to conditions: S. cerevisiae mlh1 rad18 strain growth inhibition; at 50.0 µM; hits give high values. The essentials:
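Compound-treated yeast growth, normalised to vehicle controls. Strain bears defined DNA repair mutations.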

`C=CCOC(=O)OCC=C`: the growth inhibition in assay [1] is 4%; in assay [2] it was -8.55%; in assay [3], 2%; in assay [4] it was -3.7%; in assay [5], 23.2%; in assay [6], 3.1%.
Turning to `CC1C(O)CCC2C1(C)CCC1C2(C)CCC2(C)C3CC(C)(C)CCC3(C)CCC12C` (stereo not given), the growth inhibition in assay [1] is -4.9%; in assay [2], -3.3%; in assay [3], 12.4%; in assay [4] it was -10.1%; in assay [5], 5.75%; in assay [6], -6.75%.
Regarding `S=C1NCCOc2ccccc21`, the growth inhibition in assay [1] is -8.65%; in assay [2], -13.1%; in assay [3], -2.5%; in assay [4], -8.05%; in assay [5], -10.9%; in assay [6], -4.55%.
`Cc1cc(C)n(/N=C/c2ccco2)c(=O)c1C#N`: the growth inhibition in assay [1] was -20.3%; in assay [2] it was -33.1%; in assay [3], -26.1%; in assay [4] it was 11.4%; in assay [5], -17.5%; in assay [6], -10.7%.
As for `CCCCCCC1(/C=C/c2ccc(Cl)cc2Cl)OCCCO1`, the growth inhibition in assay [1] is 3.3%; in assay [2], 9.1%; in assay [3], -5.45%; in assay [4], -2.75%; in assay [5], 11.8%; in assay [6], 3.65%.
With `CCN(C(=S)Nc1cccc(C(F)(F)F)c1)c1ccccc1`, the growth inhibition in assay [1] was 38.1%; in assay [2], 22.9%; in assay [3] it was 49%; in assay [4], 13.9%; in assay [5], 41%; in assay [6] it was 22.6%.
As for `CCC(=O)c1ccc2ccccc2c1`, the growth inhibition in assay [1] was 5.1%; in assay [2], 3.75%; in assay [3], -0.65%; in assay [4], -10.1%; in assay [5], -2.1%; in assay [6] it was -0.55%.
In the case of `CCOC(=O)NN(C(=O)OCC)c1c(C)cc(C)c(N(NC(=O)OCC)C(=O)OCC)c1C`, the growth inhibition in assay [1] is 1.7%; in assay [2], 7.25%; in assay [3], 12.4%; in assay [4], 23.9%; in assay [5], 16.4%; in assay [6], 22.6%.
As for `CCOC(=O)C(C#N)(C1C=CCC1)C1C=CCC1` (stereo not given), the growth inhibition in assay [1] is -1.9%; in assay [2], -0.1%; in assay [3] it was 14.3%; in assay [4], 43.9%; in assay [5], 46.3%; in assay [6], 13.3%.
In the case of `CC1CC(NC(=O)/C=C/C(=O)O)CC(C)(C)C1` (stereo not given), the growth inhibition is -2.85% in assay [1]; 1.05% in assay [2]; 9% in assay [3]; -2.95% in assay [4]; 33.9% in assay [5]; -0.2% in assay [6].
Turning to `COc1cc2c[n+](C)c(-c3ccc(Cl)c(Cl)c3)c(OC)c2cc1OC`, the growth inhibition is 56.1% in assay [1]; 8.15% in assay [2]; 41.5% in assay [3]; 31.4% in assay [4]; 14.9% in assay [5]; 41.5% in assay [6].
`CCOC(=O)c1ccc(CSc2ccc(OC)cc2)cc1`: the growth inhibition in assay [1] was 86.9% (active); in assay [2], 75.7% (active); in assay [3] it was 86.4% (active); in assay [4], 76.5% (active); in assay [5] it was 80.5% (active); in assay [6], 78.6% (active).
For `N#CCCP(=O)(O)CO`, the growth inhibition in assay [1] was -6.5%; in assay [2], -13.3%; in assay [3] it was 1.1%; in assay [4], 0.1%; in assay [5] it was 3.9%; in assay [6], -26.7%.
Consider `Clc1cccc[n+]1CCc1ccccc1`, for which the growth inhibition in assay [1] is 9.4%; in assay [2] it was 22.9%; in assay [3], 5.3%; in assay [4], -4.55%; in assay [5], 7.55%; in assay [6] it was 44%.
In the case of `O=C(Nc1ccc(C(F)(F)F)cc1[N+](=O)[O-])C(=O)Nn1c(=S)[nH]c2ccccc2c1=O`, the growth inhibition in assay [1] is 20.3%; in assay [2], 11.7%; in assay [3] it was -4.65%; in assay [4], 18.5%; in assay [5] it was 7.9%; in assay [6] it was 23.1%.
For the compound `CCCCCCCCCCCC(=O)O`, the growth inhibition in assay [1] is -0.85%; in assay [2], 0.7%; in assay [3] it was 25.6%; in assay [4] it was -7.45%; in assay [5], 10.1%; in assay [6], 19.2%.
For `C/C(=N\N(c1ccccc1)c1ccccc1)c1c(O)cc(C)oc1=O`, the growth inhibition in assay [1] is -25.8%; in assay [2], 8.2%; in assay [3], 12.9%; in assay [4] it was -27.4%; in assay [5], 3.05%; in assay [6], 14.8%.
As for `CCOC(=O)Nc1ccccc1F`, the growth inhibition is 4.4% in assay [1]; -16.1% in assay [2]; -3.95% in assay [3]; -6.15% in assay [4]; 4.75% in assay [5]; 9% in assay [6].
As to `C=C(Cl)C(Cl)(CBr)CCC(Cl)C(C)C` (stereo not given), the growth inhibition is 65% in assay [1]; 15.5% in assay [2]; 85.2% (active) in assay [3]; 73.7% (active) in assay [4]; 75.6% (active) in assay [5]; 72% (active) in assay [6].
In the case of `CC(C)CCC[C@@H](C)[C@H]1CC[C@H]2[C@@H]3CC=C4C[C@@H]([n+]5ccccc5)CC[C@]4(C)[C@H]3CC[C@]12C`, the growth inhibition in assay [1] is -2.45%; in assay [2], -9.8%; in assay [3], 0.95%; in assay [4], 8.15%; in assay [5] it was -14.1%; in assay [6], -7.55%.
